In this experiment the test system is Vero E6 infected with SARS-CoV-2. The experiment can be described thus: inhibition of SARS-CoV-2 cytopathic effect; higher = more antiviral protection, active = above 15. To be noted: 48 h.

Unmarked numbers belong to inactive results.

For `C[C@H](CCC(=O)O)[C@H]1CC[C@H]2[C@@H]3[C@H](O)C[C@@H]4C[C@H](O)CC[C@]4(C)[C@H]3C[C@H](O)[C@]12C` [cholic-acid], the “inhibition of SARS-CoV-2 cytopathic effect” value (“inhibition” for short) (1 nM) is -0.3%; the “inhibition” value (8.33 nM) is 0.75%; the “inhibition” value (100 nM) is 0.02%; the “inhibition” value (833.33 nM) was -0.84%; the “inhibition” value (10000 nM) is 0.54%.

As for `CN(C)C(=O)Oc1ccc[n+](C)c1` [mestinon], the “inhibition” value (1 nM) is 4.06%; the “inhibition” value (8.33 nM) is -0.26%; the “inhibition” value (100 nM) is 0.13%; the “inhibition” value (833.33 nM) is -2.1%; the “inhibition” value (10000 nM) is -1.86%.

`FC(F)OC(F)(F)C(F)Cl` (stereo not given) [enflurane]: the “inhibition” value was 1.24% (1 nM); 0.43% (8.33 nM); 1.56% (100 nM); -3.51% (833.33 nM); -3.14% (10000 nM).

On to `COC(=O)/C=C/c1cccc(N(Cc2ccc(-c3ccc(N(C)C)cc3)cc2)C(=O)C2CCCCC2)c1` [fexaramine], for which the “inhibition” value by setting is: (1 nM) -0.19%; (8.33 nM) 0.37%; (100 nM) -0.24%; (833.33 nM) 2.29%; (10000 nM) 1.78%.

As to `CCNC(=O)c1n[nH]c(-c2cc(Cl)c(O)cc2O)c1-c1ccc(OC)cc1`, the “inhibition” value (1 nM) was -4.03%; the “inhibition” value (8.33 nM) is -4.15%; the “inhibition” value (100 nM) was -2.27%; the “inhibition” value (833.33 nM) was -3.38%; the “inhibition” value (10000 nM) was -0.29%.

For `Clc1ccc(N/N=C(\c2ccccc2)c2ccccn2)nc1`, the “inhibition” value was -0.45% (1 nM); -0.79% (8.33 nM); -1.98% (100 nM); 9.6% (833.33 nM); 16.5% (active) (10000 nM).

As to `CCCS(=O)(=O)Nc1ccc(F)c(C(=O)c2c[nH]c3ncc(Cl)cc23)c1F`, the “inhibition” value (1 nM) was 0.68%; the “inhibition” value (8.33 nM) was 0.41%; the “inhibition” value (100 nM) was -0.45%; the “inhibition” value (833.33 nM) was 2.16%; the “inhibition” value (10000 nM) is 1.71%.

`CC(O)(C(=O)Nc1ccc(S(=O)(=O)c2ccccc2)cc1)C(F)(F)F` (stereo not given): the “inhibition” value reads like this: (1 nM) 1.63%; (8.33 nM) 1.61%; (100 nM) 2.14%; (833.33 nM) -0.08%; (10000 nM) 14.1%.

Consider `OCCN1CCN(CCCN2c3ccccc3C=Cc3ccccc32)CC1` [opipramol], for which the “inhibition” value was 2.92% (1 nM); 1.37% (8.33 nM); 1.62% (100 nM); -1.41% (833.33 nM); -3.08% (10000 nM).

Turning to `O=C(O[C@H]1CN2CCC1CC2)N(Cc1cc(F)c(F)c(F)c1)c1cccc(F)c1` [tarafenacin], the “inhibition” value reads like this: (1 nM) 1.69%; (8.33 nM) -0.35%; (100 nM) 2.28%; (833.33 nM) -1.46%; (10000 nM) -7.54%.

For the molecule `CCCCc1nc(Cl)c(CO)n1Cc1ccc(-c2ccccc2-c2nnn[nH]2)cc1` [losartan], the “inhibition” value by setting is: (1 nM) 0.46%; (8.33 nM) 1.87%; (100 nM) -0.81%; (833.33 nM) -2.88%; (10000 nM) -1.4%.

`Cc1[nH]c2ccccc2c1CCNCc1ccc(/C=C/C(=O)NO)cc1` [panobinostat]: the “inhibition” value is, setting by setting: (1 nM) -1%; (8.33 nM) -0.99%; (100 nM) -7.01%; (833.33 nM) -13.3%; (10000 nM) -14.4%.
